NPC1 prom act = NPC1 promoter activation; Huh7 NPC1 promoter luciferase reporter, 24 h; Potency, µM (doses to about 9.22 µM), for the others: top-dose activation, hits mostly activators; 320,000 tested, 2.4% active; AID 485313; further: % of control where 0% means no effect; nearly all actives have a fitted effect of over 60% in size
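Huh7 cells stably carrying NPC1 promoter–luciferase, plated in Opti-MEM with 10% FBS for 2 h, were exposed to compound in DMSO for 24 h at 37 °C; luciferase reagent was added for 10 min and luminescence read.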
ELG1 genotox = induces genotoxicity in HEK293T cells with luciferase-tagged ELG1. HEK293T ELG1-luciferase reporter, luminescence, 16 h. Potency, µM (doses to about 46 µM), inactives show at the highest dose activity change, positive = activation, actives largely listed as activators. 330,000 tested, 1.3% active. AID 504466; further: % of control where 0% means no effect; nearly all actives have a fitted effect of over 60% in size
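HEK293T cells expressing luciferase-tagged ELG1 were treated with compound or DMSO for 16 hr at 37°C. Luciferase activity was then read after 30 min with ONE-Glo at room temperature; rising signal flags genetic stress.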
SMN2 splice up = increases expression of the SMN2 splice variant | Potency, µM (top dose mostly 46.1 µM), without a hit: at the highest dose activity change, positive = activation, most hits filed as activators | HEK293 SMN2-luciferase splicing reporter, luminescence, 30-36 h | 210,000 tested, 2.8% active; further: % of control where 0% means no effect; nearly all actives have a fitted effect of over 55% in size
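HEK293 cells carry an SMN2 […]–luciferase reporter in which exon 7 inclusion puts luciferase in frame. Cells were plated 10-12 h before compound addition, then incubated 30-36 h at 37C. ONE-Glo luminescence was read; sodium butyrate at 4.5 mM final served as control.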
FLuc modulator = inhibits or activates purified firefly luciferase, miR-21 counter-screen; purified FLuc, Km substrates, luminescence inhibition; P08659; Potency, µM (highest dose often 57.5 µM), for the others: at the top dose activity change, negative = inhibition, usual class: inhibitors; AID 588342; 360,000 tested, 6.9% active;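 further: plate controls were vehicle for no effect and reference inhibitor for full effect; nearly all actives have a fitted effect of over 55% in size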
Target sequence (P08659 whole entry, looked up): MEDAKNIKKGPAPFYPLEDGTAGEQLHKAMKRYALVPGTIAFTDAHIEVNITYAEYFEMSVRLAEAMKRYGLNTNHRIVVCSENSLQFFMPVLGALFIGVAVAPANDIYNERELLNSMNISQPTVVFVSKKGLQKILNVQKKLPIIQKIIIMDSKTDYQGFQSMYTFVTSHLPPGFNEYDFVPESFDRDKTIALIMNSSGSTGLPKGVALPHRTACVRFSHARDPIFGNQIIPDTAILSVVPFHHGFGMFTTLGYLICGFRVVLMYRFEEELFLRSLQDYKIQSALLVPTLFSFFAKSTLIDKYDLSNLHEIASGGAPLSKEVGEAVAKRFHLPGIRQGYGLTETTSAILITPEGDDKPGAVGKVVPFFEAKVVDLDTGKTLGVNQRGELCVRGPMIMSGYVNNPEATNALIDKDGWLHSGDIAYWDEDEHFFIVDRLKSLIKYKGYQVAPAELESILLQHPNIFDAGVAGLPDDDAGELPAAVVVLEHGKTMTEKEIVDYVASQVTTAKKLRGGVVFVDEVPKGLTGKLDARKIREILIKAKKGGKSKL
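Purified P. pyralis luciferase (10nM final) with 10uM D-luciferin and 10uM ATP (Km levels) in 50mM Tris acetate pH 7.5, 10mM Mg acetate, 0.01% Tween-20, 0.05% BSA; qHTS 6-point titration, ~60 µM downward; luminescence read.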
Rab9 promoter act = activators of Rab9 promoter | 320,000 tested, 2.8% active | AID 485297 | Potency, µM (top dose mostly 9.22 µM), inactives show at the highest dose activation, negative = inhibition, actives largely listed as activators | Huh7 Rab9 promoter-luciferase reporter, luminescence, 24 h; further: % of control where 0% means no effect; nearly all actives have a fitted effect of over 60% in size
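Luciferase signal after 10 min detection reagent at ambient indicates Rab9 promoter upregulation; stably transfected Huh7 cells were treated 24 h with compound in DMSO at 37 °C, 5% CO2.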
The depositor's hits bear a star; [ ] = dose if it differs, or a comment. A selection: hits, their analogues and other compounds. The true share with any hit is near 7.4%. The call rests on the fitted dose curve; in most records, active means well fitted curve in the direction sought with a large enough effect; inconclusive means small, poorly fitted or top-dose-only effect, or another doubt; inactive means no such curve, though single readings can be large; an effect the other way counts as inactive or inconclusive. Potency means the concentration at half of the fitted maximal effect.

`Cc1ccc(C(=O)Nc2cnc3ccccn3c2=O)cc1` gave NPC1 prom act 2.2µM*, ELG1 genotox 4.6µM*, SMN2 splice up 11µM*, FLuc modulator 17µM* and Rab9 promoter act 1.6µM*.
Screening O=C(CSc1nccn1Cc1ccc(Cl)cc1)Nc1ccc2c(c1)OCCO2 returned FLuc modulator -17%.
`NS(=O)(=O)c1ccc(NC(=O)COC(=O)c2ccc3c(c2)OCCO3)cc1` gave NPC1 prom act 1%, ELG1 genotox -3%, SMN2 splice up 18%, FLuc modulator 6% and Rab9 promoter act 1%.
For CC(C)c1ccc(C(=O)NCc2ccc(Cl)cc2)cc1 the results were NPC1 prom act 14%, ELG1 genotox 24%, SMN2 splice up 16µM*, FLuc modulator inconclusive and Rab9 promoter act inconclusive.
Screening CCOC(=O)c1[nH]c2ccc(OC)cc2c1C returned NPC1 prom act inconclusive, ELG1 genotox inconclusive, SMN2 splice up 4%, FLuc modulator 13µM* and Rab9 promoter act inconclusive.
O=C(NCC(c1ccc2c(c1)OCO2)N1CCOCC1)C(=O)Nc1ccccc1 (stereo not given) was read as FLuc modulator -1%.
`Cc1cccc(CSc2nc3c(sc4ccccc43)c(=O)n2CCC(=O)NC(C)C)c1` gave FLuc modulator 6%.
COc1ccc(OC)c(-c2csc(NC(=O)Cc3ccccc3)n2)c1 was read as NPC1 prom act -1%, ELG1 genotox -20%, FLuc modulator 11µM* and Rab9 promoter act 3%.
`COc1ccccc1C(=O)NCC(=O)N/N=C/c1ccc2c(c1)OCO2` gave NPC1 prom act -2%, ELG1 genotox 4%, FLuc modulator 17µM* and Rab9 promoter act 0%.
`COc1ccccc1/C=C1\SC(N2CCC(C)CC2)=NC1=O` gave NPC1 prom act -29%, ELG1 genotox inconclusive, FLuc modulator 12µM* and Rab9 promoter act 5%.
`CC(C)(C)N1C(=O)c2ccc(C(=O)Nc3ccc(C(=O)O)cc3)cc2C1=O` gave NPC1 prom act 7%, ELG1 genotox -1%, FLuc modulator 11µM* and Rab9 promoter act 6%.
Screening O=C(O)c1ccccc1NN=C1CCCCC1 returned NPC1 prom act inconclusive, ELG1 genotox inconclusive, FLuc modulator 11µM* and Rab9 promoter act inconclusive.
COc1ccc(OC)c(NC(=O)c2c(C)oc3ncnc(N4CCOCC4)c23)c1 was read as FLuc modulator -2%.
For COc1cccc(/C=C/c2[nH]c(=O)[nH]c(=O)c2[N+](=O)[O-])c1O the results were NPC1 prom act 1%, ELG1 genotox 0%, FLuc modulator 17µM* and Rab9 promoter act 6%.
For N#CC1(c2ccc(NC(=O)c3ccccc3)cc2)CCCC1 the results were NPC1 prom act 0.28µM*, ELG1 genotox inconclusive, SMN2 splice up 14µM*, FLuc modulator 1.3µM* and Rab9 promoter act 0.4µM*.
`Cc1cccc(NC(=O)Nc2cccc(C)n2)n1` gave NPC1 prom act 20%, ELG1 genotox 3%, SMN2 splice up 8%, FLuc modulator 17µM* and Rab9 promoter act inconclusive.
`COc1ccc(-c2ccc3oc(-c4ccsc4)c(-c4ccc(Br)nc4)c3c2)cc1` gave ELG1 genotox 19%.
Screening Cc1ccc(C(=O)Nc2cc(C(C)C)c(O)c(C(C)C)c2)cc1 returned NPC1 prom act 1%, ELG1 genotox -7%, SMN2 splice up 11%, FLuc modulator 24µM* and Rab9 promoter act 0%.
Screening CCc1ccc(NC(=O)CSc2nc(=O)n(Cc3cccnc3)c3c2CCC3)cc1 returned FLuc modulator -1%.
Cc1ccc(Nc2cccccc2=O)cc1 was read as NPC1 prom act inconclusive, ELG1 genotox inconclusive, FLuc modulator 15µM* and Rab9 promoter act 3.5µM*.
`CCCS(=O)(=O)c1nc(S(=O)(=O)c2ccc(C)cc2)c(N(C)Cc2ccccc2)s1` gave SMN2 splice up -2% and FLuc modulator -2%.
C[C@@H]1CCC2[C@](C)(CO)[C@@H](O)CC[C@]2(C)[C@]12CCC(CO)(CCO)O2 (stereo not given in full) was read as SMN2 splice up 14%.
`c1ccc(COc2cccc(CNCc3ccccn3)c2)cc1` gave NPC1 prom act 1%, ELG1 genotox 1%, SMN2 splice up -15%, FLuc modulator inconclusive and Rab9 promoter act 11%.
`Cc1ccccc1Cn1c(CN2CCC(C(=O)NCc3cccnc3)CC2)cc2ccccc21` gave FLuc modulator 2%.
Screening O=C(/C=C/c1ccc([N+](=O)[O-])cc1)Nc1cccnc1 returned NPC1 prom act 2.8µM*, ELG1 genotox inconclusive, SMN2 splice up 13µM*, FLuc modulator 5.4µM* and Rab9 promoter act 3.5µM*.
`Nc1nnc(CC(=O)N/N=C/c2cccc([N+](=O)[O-])c2)s1` gave NPC1 prom act 5%, ELG1 genotox 1%, SMN2 splice up -10%, FLuc modulator 3% and Rab9 promoter act 6%.
O=C(O)c1ccc2c(c1)C(=O)N(c1cccc(C(=O)/C=C/c3ccccc3)c1)C2=O was read as NPC1 prom act 4%, ELG1 genotox 4%, FLuc modulator 2.7µM* and Rab9 promoter act -8%.
For Cc1oc(-c2ccc(C(=O)NCc3cccc(F)c3)cc2)nc1COc1ccccc1 the results were FLuc modulator 1%.
Screening O=C(CSc1nccn1Cc1ccccc1)NCc1ccccc1Cl returned FLuc modulator -1%.
Cc1ccc(/C=C/c2nc3ccccc3n2S(=O)(=O)c2ccc(Br)cc2)cc1 was read as FLuc modulator 0.76µM*.
`CCOCCCNC(=O)C(c1ccc(C)cc1)N(Cc1ccc2c(c1)OCO2)C(=O)c1ccccc1O` (stereo not given) gave SMN2 splice up -3% and FLuc modulator -14%.
c1ccc2c(c1)-c1nc3ccccc3cc1[C@H]2N1CCOCC1 was read as SMN2 splice up -14%[9.22 µM].
`COc1ccc(Cl)cc1S(=O)(=O)Nc1cccc(-c2ccc(N3CCOCC3)nn2)c1` gave FLuc modulator 19µM*.
For CCCc1nc(Nc2nc3ccccc3o2)nc(C)c1C(=O)OCC the results were NPC1 prom act inconclusive, ELG1 genotox inconclusive, SMN2 splice up inconclusive, FLuc modulator 2.7µM* and Rab9 promoter act 1.8µM*.
Screening COc1ccc(C(=O)N2CCC3(CC2)CN(c2ccccc2)C3)cc1 returned SMN2 splice up -44%.
Screening C[n+]1cccc(/C=C\c2ccc3cccc(O)c3n2)c1 returned SMN2 splice up -9%[9.22 µM].
Screening COc1ccc(N2C(=O)C(CC(=O)Nc3ccc(F)cc3)N(CCC3=CCCCC3)C2=O)cc1 (stereo not given) returned SMN2 splice up -1% and FLuc modulator -11%.
